HepG2 tox: qHTS for Inhibitors of TGF-b: Cytotox Counterscreen. AID 588856, 2011. 410,000 compounds, 0.76% hits. HepG2 CAGA-GFP viability, ATP luminescence, 18 h. Potency, µM (titrated, usually from 46.1 µM), actives largely listed as cytotoxic
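HepG2 CAGA-GFP cells (1000/well, DMEM with 1% FBS) received compound, then TGF-beta at 500 pg/mL final, and were incubated 18 hours at 37 degrees C. Viability was read by CellTiter-Glo luminescence. Media-only wells were set as complete cell-killing and DMSO as no toxicity.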
HT1080 IDH1KD tx: qHTS for induction of synthetic lethality in tumor cells producing 2HG: qHTS for the HT-1080-IDH1KD cell line | Potency, µM (series often up to 46.1 µM), hits mostly cytotoxic | HT-1080 IDH1 knockdown viability, ATP luminescence, 48 h | 360,000 compounds, 2% hits
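After a 2 h attachment period, IDH1KD HT-1080 cells took pin-transferred compound for 48 h at 37 °C; ATP-based luminescence after 10 min room-temperature reagent incubation reported viability.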
TGFb inhibitor: qHTS for Inhibitors of TGF-b; HepG2 CAGA-GFP TGF-b/SMAD3 reporter, GFP fluorescence, 18 h; TGF-beta stimulated, 500 pg/mL final; Potency, µM (top dose mostly 46.1 µM), most hits filed as inhibitors; 410,000 compounds, 1.2% hits; further: nearly all actives have a fitted effect of over 65% in size
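First, reporter cells (HEPG2 CAGA-GFP) rested 2 h at 37 degrees C. Next, compounds were pinned in and TGF-beta added to 500 pg/mL final. After 18 h, GFP was imaged per cell and summed per well.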
ATXN2 expr inh: Primary qHTS for Inhibitors of ATXN expression | HEK-293 ATXN2-luciferase reporter, luminescence, 24 h | Potency, µM (series often up to 57 µM), actives largely listed as inhibitors | 360,000 compounds, 0.72% hits; further: nearly all actives have a fitted effect of over 55% in size
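qHTS (up to 57 uM final) was run with 24 h compound exposure of reporter cells at 37 °C. Each well was multiplexed: SteadyGlo luminescence measured ATXN2-luciferase expression after a fluorogenic Gly-Phe-AFC viability readout (25 uM final).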
ATXN viability: Viability Counterscreen for Primary qHTS for Inhibitors of ATXN expression; 400,000 compounds, 0.49% hits; Potency, µM (highest dose often 56.7 µM), usual class: cytotoxic; S2 cells (HEK-293 line with an ATXN2-luciferase reporter) viability, CellTiter-Fluor protease fluorescence, 24 h; further: nearly all actives have a fitted effect of over 40% in size
HT1080NT lethal: qHTS for induction of synthetic lethality in tumor cells producing 2HG: qHTS for the HT-1080-NT fibrosarcoma cell line; HT-1080-NT fibrosarcoma viability, CellTiter-Glo ATP luminescence, 48 h; Potency, µM (top dose mostly 46.1 µM), most hits filed as cytotoxic; 360,000 compounds, 1.6% hits; AID 686970, 2013;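 further: NT is the 2HG producing partner of a matched IDH1 knockdown line; nearly all actives have a fitted effect of over 55% in size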
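Compounds were tested in concentration-response format on HT-1080-NT cells for 48 hours at 37 degrees C. Cell viability came from CellTiter-Glo luminescence; curves were classified by r2, response magnitude and activity.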
Numbers stand for hits; - = inactive; ? = inconclusive; . = no result given; ! = not confirmed by another sample; [ ] = dose if it differs, or a comment. Shown are actives, neighbours in structure and some others; about 3.9% of the full set was active somewhere. The call rests on the fitted dose curve; in most records, active means well fitted curve in the direction sought with a large enough effect; inconclusive means small, poorly fitted or top-dose-only effect, or another doubt; inactive means no such curve, though single readings can be large; an effect the other way counts as inactive or inconclusive.

SMILES	HepG2 tox	HT1080 IDH1KD tx	TGFb inhibitor	ATXN2 expr inh	ATXN viability	HT1080NT lethal
CCOc1ccc(N(C(=O)OC(C)(C)C)C(=O)c2ccc(O[Si](C)(C)C(C)(C)C)cc2)c(I)c1	-	.	-	.	.	.
COc1ccccc1-n1cc(CN2CCC3(CCC(CNC(=O)c4ccccc4)O3)CC2)cn1 (stereo unspecified)	.	.	.	.	-	.
O=C1Nc2cccnc2N(C(=O)CCl)c2ccccc21	-	16µM	?	?	20µM	?
Cc1c(C(=O)NCCc2ccc(Cl)cc2)cccc1-n1cnc2cccnc21	-	.	-	.	.	.
Cc1cccc(Nc2nc(N)c([N+](=O)[O-])c(NCc3ccco3)n2)c1	-	?	?	-	?	?
O=C(NCc1nc2ccccc2[nH]1)C1=C[C@H](c2ccc(C(F)(F)F)cc2)C[C@H](OCc2ccc(CO)cc2)O1	-	-	11µM	?	?	-
COc1cc2nccc(Oc3ccc(NC(=O)NC4CC4)c(Cl)c3)c2cc1C(N)=O	.	.	.	3.4µM	.	.
CCn1c(=O)cc(OCC(=O)N2CCN(c3ccc(C)cc3)C(C)C2)c2ccccc21 (stereo unspecified)	-	.	?	?	.	.
Cc1cc(N2CCC(C)CC2)nc2ccc(NC(=O)Cc3ccccc3Br)cc12	-	.	?	-	-	.
C[n+]1cn(CC(O)COCc2ccccc2)c2ccccc21 (stereo unspecified)	-	-	-	-	-	-
CCCCC(=O)OCC(=O)C1(O)Cc2c(O)c3c(c(O)c2C(OC2CC(NC(=O)C(F)(F)F)C(O)C(C)O2)C1)C(=O)c1c(OC)cccc1C3=O (stereo unspecified)	-	8.2µM	?	2.5µM	3.5µM	23µM
Cc1ccc(S(=O)(=O)N(CC(=O)Nc2ccccc2C(=O)O)c2ccccc2C)cc1	-	-	-	-	-	-
O=C(Nc1ccc(-c2nc3c(ccc4ccccc43)o2)cc1)c1ccco1	-	10µM	-	-	-	10µM
O=C(Oc1cccc2cccnc12)c1ccc(N2C(=O)C3C4CCC(C4)C3C2=O)cc1 (stereo unspecified)	-	13µM	?	-	-	16µM
CC(C)(C)C1CCc2oc3ccc(NS(=O)(=O)c4ccc(C(=O)O)cc4)cc3c2C1 (stereo unspecified)	-	.	22.4µM	.	.	.
CC(=O)c1ccc(-c2cccs2)s1	-	-	10µM	-[11.3 µM]	-	-
O=C(Oc1cccc2cccnc12)c1cccc(N2C(=O)C3C4CCC(C4)C3C2=O)c1 (stereo unspecified)	-	?	?	-	.	?
COc1ccc(C(=O)N2CCN(C(=O)COc3ccc(Br)cc3)CC2)cc1OC	-	.	?	.	.	.
Cc1ccc(NC(=O)C(Cc2ccccc2)NS(=O)(=O)c2cccs2)cc1Cl (stereo unspecified)	-	.	-	-	-	.
COc1ccc(Br)cc1/C(C)=N/NC1=NCCN1	-	?	?	-	-	-
COc1cc2c(cc1OC)CN(c1nc(-c3cccnc3)nc3ccccc13)CC2	-	18µM	?	?	?	18µM
COc1cc(/C=N/Nc2ccccn2)ccc1O	-	-	-	-	-	-
Cc1cc(F)ccc1S(=O)(=O)Nc1ccc2oc3c(c2c1)CC(C)CC3 (stereo unspecified)	-	.	?	?	31.6µM	.
CCc1ccc(S(=O)(=O)ON2C(=O)c3ccccc3C2=O)cc1	-	-	?	30µM	.	-
O=C(CCCn1c(=O)c2cccn2c2ccccc21)NCCc1ccc(Cl)cc1	-	.	-	.	.	.
SMILES	HepG2 tox	HT1080 IDH1KD tx	TGFb inhibitor	ATXN2 expr inh	ATXN viability	HT1080NT lethal
CCCCCC(C)NC(=S)NC(=O)c1cc(S(=O)(=O)N2CCOCC2)ccc1C (stereo unspecified)	-	-	11µM	-	-	-
Cc1ccc(C)c(CN2CCC(CNC(=O)Nc3ccc(F)c(Cl)c3)CC2)c1	17.8µM	18.4µM	?	?	-	25.9µM
CC(=O)Nc1ccc(NC(=O)C(=O)c2cn(CC(=O)N3CCCC3)c3ccccc23)cc1	-	-	-	-	-	-
CN1CC=C2C(C#N)=C(N)C(C#N)(C#N)[C@H](c3ccoc3)[C@H]2C1	-	-	-	-	-	-
COc1ccc(-c2cc(C(=O)Nc3c(Cl)cccc3Cl)no2)cc1OC	-	.	-	-	?	.
O=C(Nc1ccc(Cl)cn1)c1cccc(F)c1	-	8.2µM	-	-	?	?
COc1ccc(Cl)cc1NC(=O)CNc1ccccc1CN(C)C1CCCCC1	-	16µM	-	.	-	?
Cc1cc(C)c(NC(=O)CCCn2c(C)c3cnn(-c4ccccc4)c(=O)c3c2C)c(C)c1	-	.	?	.	.	.
COc1cc(Cl)c(C)cc1NC(=O)c1cnc(N2CCOCC2)c2ccccc12	-	.	?	.	.	.
CCCOc1cccc(-c2nn(-c3ccccc3)cc2/C=C(\C#N)C(=O)NCCCn2ccnc2)c1	-	-	-	-	-	-
COc1cc(NC(=O)c2cnc(N)s2)cc(C(=O)Nc2cccc(C(F)(F)F)c2)c1	-	-	?	-	35µM!	-
O=C(Nc1ccc(C(O)(C(F)(F)F)C(F)(F)F)cc1)c1ccc(Cl)c([N+](=O)[O-])c1	-	23.1µM	?	?	?	?
CC(C)(C)n1ncc2c(=O)n(Cc3cccc(OC(F)F)c3)cnc21	-	.	-	.	.	.
CN1C(=O)/C(=C/c2ccc(O)c([N+](=O)[O-])c2)NC1=S	-	-	-	-	25µM	-
COc1ccccc1C(=O)N[C@@H]1c2ccccc2C2(CCN(Cc3c(O)cccc3OC)CC2)[C@H]1O	.	.	.	.	-	.
CC=CC(=O)N(CC)c1ccccc1C	.	.	.	-	.	.
O=C(c1ccccc1)C(CN1CCCCC1)c1ccccc1 (stereo unspecified)	-	10.3µM	?	20µM	31.6µM	2.59µM
COc1ccc(-n2nnnc2SCC(=O)NC2CC2)cc1	-	-	-	-	-	-
Cc1cnc(Nc2ccc(OCCN3CCCC3)cc2)nc1Nc1cccc(S(=O)(=O)NC(C)(C)C)c1	.	.	.	-	.	.
Cc1ccc(CN2CCC(CNC(=O)Nc3ccc(Cl)cc3)C2)cc1 (stereo unspecified)	-	.	12.6µM	?	.	.
Cc1cc(F)ccc1NC(=O)C1CCCN(S(=O)(=O)c2ccc3c(c2)CCCC(=O)N3)C1 (stereo unspecified)	-	.	-	-	-	.
O=C(Nc1ccccc1)c1nc[nH]c1C(=O)NCCN(CCNC(=O)c1[nH]cnc1C(=O)Nc1ccccc1)CCNC(=O)c1[nH]cnc1C(=O)Nc1ccccc1	-	?	20µM	-	-	?
Oc1ccccc1-c1nc(NCCN2CCOCC2)c2ccccc2n1	-	21µM	-	-	?	21µM

Bioassay records from PubChem.
